Rows were chosen to be rich in hits. Some 1.5% of all compounds tested hit in one or more screens of this group.
DYRK1A inh – rat Dyrk1A kinase inhibitors, primary screen, biochemical, single point, plate reader; inhibition, % at 12.5 µM; Dual specificity tyrosine-phosphorylation-regulated kinase 1A (Rattus norvegicus), Q63470; hit rate 0.43% among 310,000; ADP-Glo luminescence, NFATc1 peptide; in the data active = inhibition above about 50%
STK33 inh – inhibitors of purified STK33 kinase, primary screen, biochemical, ADP-Glo luminescence, homogeneous, cell-free; Serine/threonine-protein kinase 33 (Homo sapiens), Q9BYT3; MBP phosphorylation; inhibition, % at 10 µM; hit rate 0.073% among 320,000; AID 2661, 2010;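 active = inhibition at or above 25%, using the most active replicate where run in duplicate; inactive = inhibition below 25%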
HIF act – HIF pathway transcriptional activators, primary screen, cell-based, U2OS HRE-luciferase, luminescence | hit rate 0.32% among 300,000 | activation, % at 7.5 µM (by protocol) | U2OS HRE-luciferase reporter; normalized: DMSO 0%, desferrioxamine 100% | AID 1910, 2009;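 active = mean activation of at least 10% of the iron chelator positive control signal, with at least half of replicates also reaching 10%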
PP5 primary – PP5 phosphatase inhibitors, primary screen, biochemical, fluorescence; Serine/threonine-protein phosphatase 5 (Homo sapiens), P53041; purified PP5c, OMFP substrate fluorescence; inhibition, % at 6.7 µM; hit rate 0.18% among 320,000;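 active = inhibition above the campaign's mean inhibition across all tested compounds plus 3 SD, cut at about 9.5% in these data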
Target sequence (P53041 whole entry, looked up): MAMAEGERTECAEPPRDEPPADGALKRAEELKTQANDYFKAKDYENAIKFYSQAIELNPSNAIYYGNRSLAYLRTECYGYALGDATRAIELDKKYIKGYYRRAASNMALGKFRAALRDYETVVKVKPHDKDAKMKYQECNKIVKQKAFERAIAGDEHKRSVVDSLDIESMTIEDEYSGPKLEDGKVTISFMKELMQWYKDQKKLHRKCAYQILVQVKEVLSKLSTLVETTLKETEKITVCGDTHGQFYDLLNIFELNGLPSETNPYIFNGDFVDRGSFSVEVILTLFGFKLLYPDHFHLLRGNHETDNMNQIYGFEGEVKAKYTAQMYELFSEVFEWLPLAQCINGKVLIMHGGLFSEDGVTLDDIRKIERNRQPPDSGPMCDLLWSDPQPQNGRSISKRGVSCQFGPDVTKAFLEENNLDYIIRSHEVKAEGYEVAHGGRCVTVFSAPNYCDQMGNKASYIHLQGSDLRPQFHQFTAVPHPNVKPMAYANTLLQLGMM
PP1 inh – PP1-alpha phosphatase inhibitors, primary screen, counter-screen for PP5 inhibitor project, biochemical, fluorescence, OMFP substrate, single point; Serine/threonine-protein phosphatase PP1-alpha catalytic subunit (Homo sapiens), P62136; hit rate 0.9% among 320,000; inhibition, % at 6.7 µM; purified PP1alpha;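 active = inhibition above the mean inhibition of all tested compounds plus 3 SD, computed separately for each screening campaign, cut at about 15% in these data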
PP1 confirm – PP1 phosphatase inhibitors, confirmation, biochemical, fluorescence, OMFP substrate, triplicate. inhibition, % at 6.7 µM. hit rate 52% among 1,900. purified PP1alpha. shares compounds with PP1 inh;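 active = mean PP1 inhibition above a set limit taken from the earlier primary screen, cut at about 15% in these data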
PP5 inh counter – PP5 phosphatase inhibition by PP1 hits, confirmation, counter-screen for PP1 inhibitor project, biochemical, fluorescence, triplicate | shares compounds with PP1 inh | purified PP5c, OMFP fluorescence | inhibition, % at 6.7 µM | hit rate 4% among 1,900 | AID 2360, 2010;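 active = mean PP5 inhibition over triplicate wells above about 9.5% taken from the earlier PP1 screen, limit read from the data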
Numbers stand for hits; n = inactive; x = no result shown.

SMILES	DYRK1A inh	STK33 inh	HIF act	PP5 primary	PP1 inh	PP1 confirm	PP5 inh counter
COc1ccc(-c2nc3ccccn3c2Cl)cc1	n	n	n	n	n	x	x
Nc1ccc2c(c1)C/C(=C/c1ccco1)C2=O	n	n	n	n	51	n	n
CCOC(=O)c1sc(N2N=C(C)/C(=C\c3ccc(OCC(=O)OC)cc3)C2=O)nc1C	n	x	n	n	24	n	n
O=C(N/N=C/c1ccccn1)c1cc(-c2ccc3ccccc3c2)n[nH]1	n	n	n	n	28	62	n
O=C(NC1CCCC1)c1nc2c(nnn2Cc2cccc(Cl)c2)c(=O)[nH]1	n	n	n	n	21	n	n
O=C1CCc2cc(S(=O)(=O)Nc3ccccc3)cc3c2N1CC3	n	n	n	n	n	x	x
CN(CC1CCCO1)S(=O)(=O)c1ccc(C(=O)Nc2nc3cc4c(cc3s2)OCO4)cc1 (stereo not drawn)	n	n	n	n	23	26	n
CCN(Cc1ccccc1)S(=O)(=O)c1ccc(C(=O)Nc2nnc(C3CC3)o2)cc1	n	n	n	n	42.6	34.1	n
NS(=O)(=O)c1cccc(-n2cnnn2)c1	n	n	n	n	n	x	x
O=C(COC(=O)c1cc(S(=O)(=O)N2CCOCC2)ccc1F)NCCc1ccc(F)cc1	n	n	x	x	x	x	x
Cc1ccc(-n2c(=O)cc(NCc3cccnc3)[nH]c2=O)cc1	n	n	n	n	24.6	n	n
COc1ccc([N+](=O)[O-])cc1N(CC1CO1)S(=O)(=O)c1ccc(C)cc1 (stereo not drawn)	n	n	n	n	n	x	x
Cc1ccc(Cl)cc1NC(=O)C1C2CCC(O2)C1C(=O)O (stereo not drawn)	n	n	n	56	52	n	16
CC(=O)Nc1ccccc1	n	x	x	x	x	x	x
COc1ccc(CN2C(=O)C(Cc3ccccc3)Nc3ncnc(N4CCc5ccccc5C4)c32)cc1 (stereo not drawn)	x	n	n	n	n	x	x
CCc1ccc2nc(NC(=O)Cn3cnc4ccccc4c3=O)sc2c1	n	n	n	n	26	29	n
O=C(O)c1ccc2ncsc2c1	n	n	n	n	19	37	n
COc1ccc(S(=O)(=O)Nc2ccc(F)c(F)c2)cc1C(=O)N1CCOCC1	n	n	n	n	22	n	n
CN(C(=O)CSc1nc2sc3c(c2c(=O)n1C)CCC3)C1CCS(=O)(=O)C1 (stereo not drawn)	n	n	x	n	n	x	x
COc1ccccc1NC(=O)c1ccc(Br)o1	n	n	n	n	n	x	x
Cc1ccc(Nc2cc(C)nc(NCc3ccccc3)n2)cc1	n	n	n	n	18	n	n
Oc1ccccc1/C=N/Nc1ccccc1	n	n	n	n	n	x	x
O=[N+]([O-])c1cc(Br)c(O)c(/C=N/Nc2nnnn2-c2cccc3ccccc23)c1	n	n	n	n	20.7	23.1	n
O=C(O)c1ccc(NC2=C(N3CCOCC3)C(=O)c3ccccc3C2=O)cc1	n	n	n	n	n	x	x
O=[N+]([O-])c1cc(CN2CCN(c3ccccc3)CC2)c(O)c2ncccc12	n	n	n	n	19	29	n
SMILES	DYRK1A inh	STK33 inh	HIF act	PP5 primary	PP1 inh	PP1 confirm	PP5 inh counter
COc1ccc(C(=O)CSc2nc(N)nc(SC)c2C#N)cc1	n	n	n	n	27	28	n
N#CCC(=O)N/N=C/c1cc(Br)ccc1OCc1cccc2ccccc12	n	n	n	n	21	n	n
COc1ccc(CN2CCn3nc(C(=O)NC4CC4)cc3C2=O)cc1	n	n	n	n	n	x	x
C#CCOCCOCCOCCNc1nc(N2CCN(C(=O)CCCCCCCCCCNC(=O)[C@H](CCCCN)n3cc(C[C@@H](C)CC)nn3)CC2)nc(N2CCN(C(=O)CCCCCCCCCCNC(=O)[C@@H]([C@H](C)O)n3cc(C)nn3)CC2)n1	n	n	x	n	61	47	n
COC(=O)Nc1[nH]ncc1[N+](=O)[O-]	x	x	n	n	n	x	x
C#CCOCCOCCOCCNc1nc(N2CCN(C(=O)CCCCCCCCCCNC(=O)Cn3cc(C[C@@H](C)O)nn3)CC2)nc(N2CCN(C(=O)CCCCCCCCCCNC(=O)[C@@H]([C@H](C)CC)n3cc(CCCCCN)nn3)CC2)n1	n	n	x	n	55	44	n
O=C(CSc1nccc(=O)[nH]1)NC1CCCC1	n	n	n	n	n	x	x
Oc1ccccc1Nc1nc(NCc2ccccc2)c2ccccc2n1	n	n	n	n	19	n	n
COc1ccc(N2C(=O)N3[C@@H]4c5ccccc5OC[C@@H]4[C@@H](c4ccccc4)[C@@]3(C)C2=O)cc1	n	n	x	x	x	x	x
O=C(N/N=C/c1c(O)ccc2ccccc12)c1ccc[n+](CCO)c1	n	n	n	n	n	x	x
N#C/C(=N\Nc1cccc2ccccc12)c1nnc2n1CCCCC2	n	n	n	n	n	x	x
CC(C)S(=O)(=O)c1csc(NC(=O)Nc2cccc([N+](=O)[O-])c2)c1Cl	n	n	n	n	n	x	x
Cn1c(=O)c(C(=O)CN2CCCc3ccccc32)c(N)n(Cc2ccccc2)c1=O	n	n	n	n	n	x	x
O=C(O)C1C2CCC(O2)C1C(=O)NCc1ccncc1 (stereo not drawn)	n	n	n	37	20	15	26
NS(=O)(=O)c1cccc(NC(=O)COC(=O)CCC2CCCC2)c1	x	n	x	x	x	x	x
CN(C)c1ccc(C=Nc2ccc(N(C)C)cc2)cc1	n	n	n	n	n	x	x
COc1cc(/C=C2/SC(N)=NC2=O)ccc1Oc1ccc([N+](=O)[O-])cc1[N+](=O)[O-]	n	n	x	n	n	x	x
O=C1C(Cc2ccccc2)Nc2ncnc(N3CCc4ccccc4C3)c2N1Cc1ccc(Cl)cc1 (stereo not drawn)	n	n	n	n	24	20	n
C=C1CC2(CC(c3ccccc3)OC(c3ccccc3)C2)OC1=O (stereo not drawn)	n	x	x	x	x	x	x
CCn1c(=O)cc(SCC(=O)N2CCN(C3CCCCC3)CC2)c2ccccc21	n	n	n	n	30.4	n	n
Cc1sc(NC(=O)C2C3CCC(O3)C2C(=O)O)nc1-c1ccc(CC(C)C)cc1 (stereo not drawn)	n	n	n	79	78	35	38
O=C(N/N=C/c1ccc(O)c2ncccc12)c1cccc(Br)c1	n	n	n	n	20.9	18.1	n
CCCCCCCCCCCCCCCC[n+]1ccccc1	n	x	x	x	x	x	x
COc1ccc(CNc2nc(NCc3ccc(OC)cc3)c3[nH]cnc3n2)cc1	n	n	n	n	18	n	11
Nc1c2c(nc3c1CCCC3)CCCC2 (tested in a mixture with another compound)	n	n	n	n	n	x	x
COCc1nnc(NC(=O)c2ccc(S(=O)(=O)N(C)Cc3ccccc3)cc2)o1	n	n	n	n	22.4	16.9	n
O=C(CSc1ccc(F)cc1)NC1CCCCC1	n	n	n	n	n	x	x
CCOC(=O)C1=C(C)N(C[C@@H]2CC[C@@H](Cc3ccc(-c4ccccc4)cc3)O2)C(=O)NC1C1CC1 (stereo partly drawn)	n	x	x	x	x	x	x
CCCCCn1c(CN2CCN(C(=O)OCC)CC2)nc2c1c(=O)n(C)c(=O)n2C	n	n	n	n	n	x	x
